High-throughput results from PubChem.
The sample as a whole holds a higher share of hits than the screen did.
Pf Dd2 inh: blocks in vitro growth of P. falciparum Dd2. Potency, µM (top dose mostly 28.9 µM), without a hit: at the highest dose activity, negative = inhibition, hits mostly inhibitors. hit rate 4.3% among 120,000. P. falciparum Dd2 growth, SYBR Green, 72 h. AID 1347417; active = well fitted inhibition curve with a large enough effect;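 also: plate controls were DMSO vehicle for no effect and reference drug for full effect; nearly all actives have a fitted effect of over 65% in size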
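Infected erythrocytes (Dd2, 0.3% parasitemia, 2.5% hematocrit final) are added to compound in RPMI-1640/Albumax II medium, grown 72 h at 37C in low oxygen, then lysed with saponin/Triton-X containing SYBR Green and read by fluorescence.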
Numbers without * were called inactive; [ ] = remark or other dose. Potency is read from the fitted curve at half-maximal effect.

For CC(C)CC(=O)N1[C@@H]2CC[C@H]1CC(NC(=O)c1ccc(F)cc1)C2 (some centres not stated) the results were Pf Dd2 inh -18%.
Screening CCN(CC)Cc1cnc2c(C(=O)NC(C)(C)CO)cnn2c1 returned Pf Dd2 inh -8%.
Screening CCCN(CCC)CCCNC(=O)C1CCN(c2nc3ccc(CC)cc3s2)CC1 returned Pf Dd2 inh 7.1µM*.
Screening CCc1nncn1C1CCN(S(=O)(=O)c2cc(F)cc(F)c2)CC1 returned Pf Dd2 inh 5%.
Screening Cn1ccnc1CN1CCOC[C@H](Oc2ccccc2)C1 returned Pf Dd2 inh -26%[44.1 µM].
For O=c1cc(-c2cnccn2)oc2c(Nc3ccccn3)nccc12 the results were Pf Dd2 inh inactive.
`O=C(NCc1cccs1)c1cc(-c2cccc(C(F)(F)F)c2)c2nncn2n1` gave Pf Dd2 inh 2µM*.
For O=C(C1CCC1)N1C[C@@H]2CC[C@H](C1)N(C(=O)Nc1ccc(F)c(F)c1)C2 the results were Pf Dd2 inh -17%.
For CC(=O)Nc1ccc(NC(=O)CC2Sc3ccccc3NC2=O)cc1 (configuration not stated) the results were Pf Dd2 inh 16%.
`COCC(=O)N1CCN2C(=O)c3cc(-c4ccc5c(c4)OCO5)ccc3NC(=O)[C@H]2C1` gave Pf Dd2 inh inactive.
`COc1ccc2c(CNCCc3ccco3)c(C(=O)O)n(Cc3ccccc3)c2c1` gave Pf Dd2 inh -12%.
COc1ccc(CN2CCC3(C2)C(=NC2CCCCC2)NC(=O)N3c2cccc(OC)c2)cc1 (configuration not stated) was read as Pf Dd2 inh 2.8µM*.
`Cc1ccc(-c2nonc2NC(=O)c2ccc(F)cc2)cc1C` gave Pf Dd2 inh 32%.
COCCNC(=O)C(NC(=O)c1cccc(OC)c1)C1CCN(C(=O)c2ccc(C)cc2)CC1 (configuration not stated) was read as Pf Dd2 inh inactive.
For COc1ccc(C(=O)N2CCC3(C2)C(=O)N(Cc2ccccc2)c2ccccc23)cc1 (configuration not stated) the results were Pf Dd2 inh inactive.
`COc1ccc(C(=O)N2CCC(c3noc(-c4cnccn4)n3)C2)cn1` (configuration not stated) gave Pf Dd2 inh inactive[5.79 µM].
For O=C(NCCCN1CCCc2ccccc21)C1Cn2cccc2C(=O)N1Cc1cccnc1 (configuration not stated) the results were Pf Dd2 inh 8.9µM*.
Screening COc1ccc(-c2cc(N3CCCC(NC(=O)Cc4ccc(F)cc4)C3)n[nH]2)cc1 (configuration not stated) returned Pf Dd2 inh -24%.
CCOc1ccc2nc(N3CCC(C(=O)Nc4ccc(Br)cc4F)CC3)sc2c1 was read as Pf Dd2 inh -27%.
Screening C#CCOc1ccccc1-c1c(-c2ccccc2)ncn1CCCO returned Pf Dd2 inh -24%.
For O=C(c1ccc(Br)o1)N1CCC(c2n[nH]c(=O)n2Cc2ccc(F)cc2)CC1 the results were Pf Dd2 inh -6%.
`CN(C)c1ccc(CN2CCNc3cc(Nc4ccccc4)ncc3C2)cc1` gave Pf Dd2 inh 5.6µM*.
CCOCCn1cnc(-c2ccccc2)c1-c1ccccc1OCC(N)=O was read as Pf Dd2 inh -16%.
O=C(Nc1ccccc1F)C(Cc1ccccc1)n1cccc1 (configuration not stated) was read as Pf Dd2 inh 5%.
COc1ccc2c(c1)C(C[C@H]1CN(C(=O)C(C)(C)C)CC[C@H]1CC(=O)O)=NCC2 was read as Pf Dd2 inh -11%[44.1 µM].
Screening CCOc1ccc(C(=O)Nc2ccc3c(c2)CCCN3S(=O)(=O)c2ccc(C)cc2)cc1 returned Pf Dd2 inh -26%.
For O=C1CCN(S(=O)(=O)c2ccccc2)CCCN(C2CCCCCC2)CCN1 the results were Pf Dd2 inh 10µM*.
`Cc1ccc(CN2C(=O)[C@@H]3C[C@@H](O)CN3C3(CN(CC(C)(C)C)C3)C2=O)o1` gave Pf Dd2 inh inactive.
Cc1nn(-c2ccccc2)c(C)c1[C@@H]1C=C[C@@H](NCc2ccc(F)cc2)C1 was read as Pf Dd2 inh 5µM*.
CCOc1ccccc1C(=O)N1CCCN(c2cc(-c3ccc(F)cc3)[nH]n2)CC1 was read as Pf Dd2 inh inactive.
Cc1cccc(-c2cc(C(=O)O)c3c(-c4ccc(F)cc4)[nH]nc3n2)c1 was read as Pf Dd2 inh 7.9µM*.
For CCOC(=O)C1=CN(CC(=O)NC(C)CCc2ccccc2)S(=O)(=O)N=C1C (configuration not stated) the results were Pf Dd2 inh inactive.
CC(C)C(=O)N1CCc2c(c(-c3nncn3C(C)C)nn2C)C1 was read as Pf Dd2 inh -27%.
O=C1Nc2ccccc2C12CCN(Cc1cccc3ccccc13)CC2 was read as Pf Dd2 inh 24%.
For Cc1ccn2c(C(=O)N[C@H]3CCOC[C@H]3C3CCOCC3)nnc2n1 the results were Pf Dd2 inh -5%.
For COc1ccc2nc(N(Cc3cccnc3)C(=O)C3COc4ccccc4O3)sc2c1 (configuration not stated) the results were Pf Dd2 inh inactive.
For COc1ccc(-c2cn3nc(N4CCCC(C(=O)Nc5cccc(Cl)c5C)C4)sc3n2)cc1 (configuration not stated) the results were Pf Dd2 inh -11%.
Screening CCOC(=O)C1(Cc2ccccc2F)CCCN(C(=O)C2=C(C)OCCO2)C1 (configuration not stated) returned Pf Dd2 inh -10%.
`CCOC(=O)c1sc2ccccc2c1S(=O)(=O)Nc1cc(OC)ccc1OC` gave Pf Dd2 inh 53%.
`COc1ccccc1N1CCN(C(=O)[C@H]2CN3CCC2C[C@@H]3Cn2cc(COc3ccccc3)nn2)CC1` (some centres not stated) gave Pf Dd2 inh 10%.
Screening CC1CCN(c2nc3c(S(=O)(=O)c4ccccc4)nnn3c3ccc(Cl)cc23)CC1 returned Pf Dd2 inh 1.1µM*.
`O=C1NC2(Cc3ccccc31)CN(Cc1c[nH]c3ccccc13)C2` gave Pf Dd2 inh -10%.
For CN1CC(=O)N(C2CCCNCC2)Cc2c1ncnc2N1CCCC(O)C1 (configuration not stated) the results were Pf Dd2 inh 12%.
Screening NC(=O)[C@@H](Cc1c[nH]c2ccccc12)NC(=O)[C@@H]1CN(C(=O)Nc2ccccc2)CCN1C(=O)c1cccs1 returned Pf Dd2 inh inactive.
For CCOCc1nc(C2CCCN(C(=O)Nc3ccccc3)C2)no1 (configuration not stated) the results were Pf Dd2 inh -24%.
For Cc1ccc(NC(=O)c2ccc3c(c2)C(O)CCCCCN3C)cc1 (configuration not stated) the results were Pf Dd2 inh inactive.
For CCC1COCCN1Cc1cn(-c2ccccc2)nc1-c1ccc(OC)cc1F (configuration not stated) the results were Pf Dd2 inh 13µM*.
For c1ccc(C(CNc2nccc(-c3ccncc3)n2)N2CCOCC2)nc1 (configuration not stated) the results were Pf Dd2 inh 2%.
